Experiment [1] concerns the target human Retinoic Acid Receptor beta (RARb), RARB (gene 5915) (UniProt P10826). Kind of experiment: ATG_RARb_TRANS: Attagene TRANS-FACTORIAL HepG2 Assay for human Retinoic Acid Receptor beta (AID 2283004; active = hit-call score of the fitted dose curve at least 0.9, where 1 is the maximum). In short, it runs like this: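 HepG2 cells were transiently transfected with GAL4-UAS reporter units that report activity of exogenous chimeric NR-Gal4 proteins, then exposed to compound for 24 h. Reporter mRNA was quantified by RT-PCR with capillary electrophoresis fluorescence, as gain of signal over DMSO.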

In experiment [2] the target is human Retinoic Acid Receptor gamma (RARg), RARG (gene 5916) (UniProt P13631). Kind of experiment: ATG_RARg_TRANS: Attagene TRANS-FACTORIAL HepG2 Assay for human Retinoic Acid Receptor gamma (RARg) (AID 2283009; active = hit-call score of the fitted dose curve at least 0.9, where 1 is the maximum). Summed up: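 HepG2 cells transiently transfected with multiplexed reporter units expressing chimeric RARg-GAL4 and GAL4-UAS-driven reporters; 24 h compound exposure. Reporter mRNA quantified by RT-PCR with fluorescent labelling and capillary electrophoresis; gain-of-signal fitted relative to DMSO baseline.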

For experiment [3], the target named is Retinoic acid receptor alpha (Homo sapiens) (UniProt P10276). The experiment can be described thus: ATG_RARa_TRANS: Attagene TRANS-FACTORIAL HepG2 Assay for human Retinoic Acid Receptor alpha (RARa) (AID 2283005; active = hit-call score of the fitted dose curve at least 0.9, where 1 is the maximum). In short, it runs like this: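 Reporter transcripts, measured by RT-PCR with fluorescent labeling and capillary electrophoresis after 24 h dosing, reflect activity of an exogenous human RARa–GAL4 fusion in transiently transfected HepG2. Fitted for increase relative to DMSO.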

Experiment [4] concerns the target Glucocorticoid receptor (Homo sapiens) (UniProt P04150). Kind of experiment: ATG_GR_TRANS: Attagene TRANS-FACTORIAL HepG2 Assay for human Glucocorticoid Receptor (GR) (AID 2282978; active = hit-call score of the fitted dose curve at least 0.9, where 1 is the maximum;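 note: activators score as hits since higher reporter transcript over DMSO is fitted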). The note with it: HepG2 Attagene TRANS GR reporter, mRNA transcription. In short, it runs like this:
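Transient MRTU transfection of HepG2 (GAL4-UAS reporters, exogenous NR-GAL4 chimeras), 24 h dosing. Readout: reporter transcript via RT-PCR + capillary electrophoresis fluorescence. Positive direction vs DMSO baseline.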

The nature of experiment [5]: CEETOX_H295R_MTT_cell_viability: Viability Assessment in the CeeTox HT-H295R MTT Assay (AID 2283718).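 For AC50: curve fitted both ways so AC50 may mark viability loss or gain.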 Summed up: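 MTT reduction (0.5 mg/ml, 4 h at 37 C; absorbance at 570 and 650 nm) gave viability as background-corrected percent change versus controls. H295R cells had 48 h forskolin (10 uM) prestimulation, then 48 h chemical exposure at 0.1% DMSO.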
Experiment [6] is described as follows: BSK_BT_PBMCCytotoxicity: PBMC Cytotoxicity Assessment in the BioMAP Diversity Plus: BT Assay (AID 2284225).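 Note: PBMC viability measured by Alamar Blue dye reduction fluorescence.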 The note with it: primary human B cells with PBMC. Summed up: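 75,000 cells/well; cpd 1 h → SEB + TSST-1 (20 ng/mL final each) → 90 h → Alamar Blue 6 h → fluor. 546/580 nm. DMSO = neg. control/baseline.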
Read-out in experiment [7]: Secreted IgG (sIgG), gene 3500
Kind of experiment: BSK_BT_sIgG: BioMAP Diversity Plus: BT Assay for Secreted IgG (sIgG) Biomarker Activity (AID 2284226). Particulars: primary human B cells with PBMC. In short, it runs like this: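 B cells co-cultured with PBMC were dosed with chemical and secreted IgG quantified by ELISA at 24 h. Activity was fitted in the positive direction relative to DMSO as negative control and baseline.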

Read-out in experiment [8]: Tumor necrosis factor (Homo sapiens) (UniProt P01375)
The experiment can be described thus: BSK_BT_xTNFa: BioMAP Diversity Plus: BT Assay for Tumor necrosis factor alpha (TNF-alpha) Biomarker Activity (AID 2284230). Particulars: primary human B cells with PBMC. Summed up: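 Compounds were added to a B cell plus PBMC co-culture, and after 24 h secreted TNF-alpha was quantified with Luminex xMAP technology, with responses fitted upward from the DMSO control.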

Read-out in experiment [9]: Vascular cell adhesion molecule 1 (VCAM1), VCAM1 (gene 7412)
Kind of experiment: BSK_MyoF_VCAM1: BioMAP Diversity Plus: MyoF Assay for Vascular cell adhesion molecule 1 (VCAM1) Biomarker Activity (AID 2284231). The note with it: primary human lung fibroblasts. In short, it runs like this: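 Primary human lung fibroblasts (BioMAP MyoF system) dosed with chemical, VCAM-1 measured by ELISA 24 hours later. Fitted in the positive direction against DMSO; parallel SRB staining assessed cytotoxicity.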

Read-out in experiment [10]: Collagen I, COL1A1 (gene 1277)
The experiment can be described thus: BSK_MyoF_CollagenI: BioMAP Diversity Plus: MyoF Assay for Collagen I Biomarker Activity (AID 2284238). Particulars: primary human lung fibroblasts. Summed up: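 Primary human lung fibroblasts (MyoF system) treated 24 h; Collagen I quantified by ELISA and fitted in positive direction against DMSO. Parallel SRB total-protein staining assessed overt cytotoxicity.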

Read-out in experiment [11]: Actin alpha 1 (ACTA1), ACTA1 (gene 58)
Kind of experiment: BSK_MyoF_ACTA1: BioMAP Diversity Plus: MyoF Assay for Actin alpha 1 (ACTA1) Biomarker Activity (AID 2284244). Particulars: primary human lung fibroblasts. In short, it runs like this: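 Human lung fibroblasts (MyoF system) dosed with test chemical for 24 h; α-SMA measured by ELISA. Gain of signal fitted relative to DMSO negative control as baseline.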

Read-out in experiment [12]: Basic fibroblast growth factor (bFGF), FGF2 (gene 2247)
The experiment can be described thus: BSK_MyoF_bFGF: BioMAP Diversity Plus: MyoF Assay for Basic fibroblast growth factor (bFGF) Biomarker Activity (AID 2284246). The note with it: primary human lung fibroblasts. In short, it runs like this: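 Human lung fibroblasts were dosed with chemicals and bFGF was quantified by ELISA 24 h later. Activity was fitted in the gain-of-signal direction relative to DMSO as negative control and baseline. Parallel SRB total-protein staining tracked overt cytotoxicity.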

Read-out in experiment [13]: Collagen IV, COL4A1 (gene 1282)
The experiment can be described thus: BSK_MyoF_CollagenIV: BioMAP Diversity Plus: MyoF Assay for Collagen IV Biomarker Activity (AID 2284247). Particulars: primary human lung fibroblasts. In short, it runs like this: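 Primary human lung fibroblasts were exposed to test chemicals and sampled 24 h after dosing. Collagen IV levels were measured by ELISA and fitted in the positive direction against DMSO as negative control and baseline.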

Read-out in experiment [14]: Plasminogen activator inhibitor-1 (PAI1), SERPINE1 (gene 5054)
The experiment can be described thus: BSK_MyoF_PAI1: BioMAP Diversity Plus: MyoF Assay for Plasminogen activator inhibitor-1 (PAI1) Biomarker Activity (AID 2284256).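 Note: PAI-1 read 24 h after compound addition.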 Particulars: primary human lung fibroblasts. Summed up:
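Primary human lung fibroblasts treated with chemical for 24 h; PAI-1 levels quantified by ELISA relative to DMSO. Cytotoxicity was assessed in parallel cultures by SRB total-protein staining (0.1% SRB after 10% TCA fixation, 560 nm).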

Read-out in experiment [15]: Interleukin-8 (IL8), CXCL8 (gene 3576)
Kind of experiment: BSK_MyoF_IL8: BioMAP Diversity Plus: MyoF Assay for Interleukin-8 (IL8) Biomarker Activity (AID 2284261). The note with it: primary human lung fibroblasts. In short, it runs like this:
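Human lung fibroblast (MyoF system) cultures dosed for 24 h, then IL-8 measured by ELISA. Response taken relative to DMSO; parallel SRB total-protein staining for cytotoxicity.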

The nature of experiment [16]: BSK_MyoF_SRB: Viability Assessment in the BioMAP Diversity Plus: MyoF Assay (AID 2284267).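 Note: total protein by SRB absorbance in parallel cultures as cytotoxicity measure; cells assessed 24 h after compound addition.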 Particulars: primary human lung fibroblasts. Summed up:
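Human lung fibroblasts dosed with chemical and assessed 24 h later for overt cytotoxicity in parallel cultures. Total protein quantified by sulforhodamine B staining (0.1% SRB after 10% TCA fixation), read at 560 nm, analysed in positive direction versus DMSO baseline.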

Read-out in experiment [17]: TIMP metallopeptidase inhibitor 1 (TIMP1), TIMP1 (gene 7076)
The experiment can be described thus: BSK_MyoF_TIMP1: BioMAP Diversity Plus: MyoF Assay for TIMP metallopeptidase inhibitor 1 (TIMP1) Biomarker Activity (AID 2284269). The note with it: primary human lung fibroblasts. In short, it runs like this: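 Fibroblasts from human lung are dosed with chemical, cultured 24 h, and assayed for TIMP-1 by ELISA. Increases over the DMSO baseline are scored, with SRB total-protein staining run in parallel for cytotoxicity.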

For experiment [18], the target named is human Peripheral-type Benzodiazepine Receptor (PBR), TSPO (gene 706) (UniProt P30536). Kind of experiment: NVS_MP_hPBR: NovaScreen (NVS) Membrane Protein Assay for human Peripheral-type Benzodiazepine Receptor (PBR) (AID 2283331; active = hit-call score of the fitted dose curve at least 0.9, where 1 is the maximum;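 note: hits reduce radioligand binding relative to DMSO baseline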). In short, it runs like this: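 Scintillation counts of filter-bound radioligand served as read-out after 1 h chemical dosing of human colonic membrane preparations. Activity was scored as signal loss against DMSO; initial duplicates at 25 uM, confirmatory concentration series afterward.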

In experiment [19] the target is Androgen receptor (Homo sapiens) (UniProt P10275). The experiment can be described thus: ATG_AR_TRANS: Attagene TRANS-FACTORIAL HepG2 Assay for human Androgen Receptor (AR) (AID 2282973; active = hit-call score of the fitted dose curve at least 0.9, where 1 is the maximum). The note with it: HepG2 Attagene TRANS-FACTORIAL AR reporter transcription. In short, it runs like this: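 HepG2 cells transiently transfected with AR-Gal4 chimera and GAL4-UAS reporter units; chemical exposure 24 h. Reporter mRNA quantified by RT-PCR with fluorescent labelling and capillary electrophoresis; gain-of-signal fitted against DMSO.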

Experiment [20] concerns the target rat Thyrotropin Releasing Hormone Receptor (TRH), Trhr (gene 25570) (UniProt Q01717). Kind of experiment: NVS_GPCR_rTRH: NovaScreen (NVS) G Protein-Coupled Receptor Assay for rat Thyrotropin Releasing Hormone Receptor (TRH) (AID 2283329; active = hit-call score of the fitted dose curve at least 0.9, where 1 is the maximum;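 note: hit means lower bound tracer signal versus DMSO baseline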). In short, it runs like this:
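Rat forebrain membrane prep, radioligand displacement, filter scintillation readout at 4 h. Single conc 25 uM, duplicate; actives retested as concentration series. DMSO = negative control/baseline.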

Records with an inconclusive call do not appear. Calls of active or inactive are those of the source. Rule for the calls, unless noted: active = hit-call score of the fitted dose curve at least 0.9, where 1 is the maximum; inactive = score below 0.9.

Chain of Tumor necrosis factor (Homo sapiens) (P01375 whole entry, looked up): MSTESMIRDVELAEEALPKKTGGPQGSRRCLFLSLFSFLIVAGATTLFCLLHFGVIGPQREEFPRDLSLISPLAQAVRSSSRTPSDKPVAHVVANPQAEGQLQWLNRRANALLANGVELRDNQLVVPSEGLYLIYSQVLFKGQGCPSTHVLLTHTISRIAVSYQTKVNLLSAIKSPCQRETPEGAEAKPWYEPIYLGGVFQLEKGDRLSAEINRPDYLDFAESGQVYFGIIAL
Chain of rat Thyrotropin Releasing Hormone Receptor (TRH), Trhr (gene 25570) (Q01717 whole entry, looked up): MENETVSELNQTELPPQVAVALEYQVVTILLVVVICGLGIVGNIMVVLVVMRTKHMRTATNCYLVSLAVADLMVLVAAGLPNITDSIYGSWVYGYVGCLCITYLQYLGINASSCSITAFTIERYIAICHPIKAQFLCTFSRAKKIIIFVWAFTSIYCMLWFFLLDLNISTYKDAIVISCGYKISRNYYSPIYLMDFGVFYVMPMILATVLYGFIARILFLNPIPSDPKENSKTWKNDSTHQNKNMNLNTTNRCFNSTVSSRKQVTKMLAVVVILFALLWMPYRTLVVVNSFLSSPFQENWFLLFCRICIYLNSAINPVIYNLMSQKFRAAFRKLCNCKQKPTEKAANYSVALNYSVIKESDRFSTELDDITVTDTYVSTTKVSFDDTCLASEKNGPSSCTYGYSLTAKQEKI
Chain of human Retinoic Acid Receptor beta (RARb), RARB (gene 5915) (P10826 whole entry, looked up, the tested form may be a part): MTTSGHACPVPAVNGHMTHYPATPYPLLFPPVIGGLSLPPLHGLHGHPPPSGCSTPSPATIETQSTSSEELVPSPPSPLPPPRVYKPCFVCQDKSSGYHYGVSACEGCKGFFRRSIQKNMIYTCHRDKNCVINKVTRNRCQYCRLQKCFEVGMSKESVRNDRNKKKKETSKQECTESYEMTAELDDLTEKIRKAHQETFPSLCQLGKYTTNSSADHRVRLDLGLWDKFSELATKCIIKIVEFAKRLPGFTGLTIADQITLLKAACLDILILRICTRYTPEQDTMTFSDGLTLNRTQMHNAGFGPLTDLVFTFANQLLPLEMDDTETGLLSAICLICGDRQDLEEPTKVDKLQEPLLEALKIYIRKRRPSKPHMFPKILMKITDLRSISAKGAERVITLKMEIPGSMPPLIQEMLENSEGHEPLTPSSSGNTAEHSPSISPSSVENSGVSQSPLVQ
Chain of Retinoic acid receptor alpha (Homo sapiens) (P10276 whole entry, looked up, the tested form may be a part): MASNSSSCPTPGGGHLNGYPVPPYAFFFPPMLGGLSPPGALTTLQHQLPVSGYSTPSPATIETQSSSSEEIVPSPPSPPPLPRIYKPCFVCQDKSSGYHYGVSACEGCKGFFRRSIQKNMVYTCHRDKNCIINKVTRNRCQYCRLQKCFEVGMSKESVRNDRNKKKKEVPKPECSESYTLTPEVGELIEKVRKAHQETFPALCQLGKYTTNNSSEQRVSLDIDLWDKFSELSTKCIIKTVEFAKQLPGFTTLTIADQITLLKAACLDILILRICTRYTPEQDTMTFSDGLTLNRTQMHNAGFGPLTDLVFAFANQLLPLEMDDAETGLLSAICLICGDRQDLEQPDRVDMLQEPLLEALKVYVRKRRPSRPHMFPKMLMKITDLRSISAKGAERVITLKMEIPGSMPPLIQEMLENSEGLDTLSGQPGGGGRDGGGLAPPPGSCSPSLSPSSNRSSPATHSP
Chain of human Retinoic Acid Receptor gamma (RARg), RARG (gene 5916) (P13631 whole entry, looked up, the tested form may be a part): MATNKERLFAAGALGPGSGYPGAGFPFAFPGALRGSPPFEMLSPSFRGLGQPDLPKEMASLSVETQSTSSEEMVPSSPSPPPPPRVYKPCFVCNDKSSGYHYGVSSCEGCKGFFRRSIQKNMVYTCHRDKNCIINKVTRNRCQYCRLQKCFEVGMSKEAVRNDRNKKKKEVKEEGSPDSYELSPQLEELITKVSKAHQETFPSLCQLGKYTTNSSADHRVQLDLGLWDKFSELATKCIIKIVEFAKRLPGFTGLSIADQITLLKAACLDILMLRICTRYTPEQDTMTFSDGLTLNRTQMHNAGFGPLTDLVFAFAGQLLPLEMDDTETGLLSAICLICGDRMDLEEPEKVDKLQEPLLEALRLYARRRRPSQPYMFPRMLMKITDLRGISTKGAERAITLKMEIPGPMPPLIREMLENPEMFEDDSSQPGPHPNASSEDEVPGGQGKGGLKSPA
Chain of Glucocorticoid receptor (Homo sapiens) (P04150 whole entry, looked up, the tested form may be a part): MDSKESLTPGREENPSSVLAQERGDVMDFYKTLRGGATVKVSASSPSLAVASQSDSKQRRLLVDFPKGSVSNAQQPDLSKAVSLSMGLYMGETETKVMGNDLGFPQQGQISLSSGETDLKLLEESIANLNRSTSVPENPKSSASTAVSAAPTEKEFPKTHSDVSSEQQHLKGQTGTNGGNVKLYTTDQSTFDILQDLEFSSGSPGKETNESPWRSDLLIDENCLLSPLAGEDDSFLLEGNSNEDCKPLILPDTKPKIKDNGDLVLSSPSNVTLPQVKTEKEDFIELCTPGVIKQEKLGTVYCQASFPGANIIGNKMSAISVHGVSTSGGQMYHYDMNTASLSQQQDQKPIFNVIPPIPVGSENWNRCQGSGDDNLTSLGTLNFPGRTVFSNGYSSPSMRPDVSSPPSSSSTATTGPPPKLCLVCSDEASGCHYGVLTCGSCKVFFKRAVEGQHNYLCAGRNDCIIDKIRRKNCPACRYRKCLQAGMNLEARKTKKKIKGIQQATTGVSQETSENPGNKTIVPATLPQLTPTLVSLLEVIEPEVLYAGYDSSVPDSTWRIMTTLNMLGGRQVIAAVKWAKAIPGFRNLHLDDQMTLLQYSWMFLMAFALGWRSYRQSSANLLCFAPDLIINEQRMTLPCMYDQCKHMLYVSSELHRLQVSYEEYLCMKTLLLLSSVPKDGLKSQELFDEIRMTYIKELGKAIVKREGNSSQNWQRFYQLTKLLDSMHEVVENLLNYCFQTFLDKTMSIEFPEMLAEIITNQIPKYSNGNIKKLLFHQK
Chain of Androgen receptor (Homo sapiens) (P10275 whole entry, looked up, the tested form may be a part): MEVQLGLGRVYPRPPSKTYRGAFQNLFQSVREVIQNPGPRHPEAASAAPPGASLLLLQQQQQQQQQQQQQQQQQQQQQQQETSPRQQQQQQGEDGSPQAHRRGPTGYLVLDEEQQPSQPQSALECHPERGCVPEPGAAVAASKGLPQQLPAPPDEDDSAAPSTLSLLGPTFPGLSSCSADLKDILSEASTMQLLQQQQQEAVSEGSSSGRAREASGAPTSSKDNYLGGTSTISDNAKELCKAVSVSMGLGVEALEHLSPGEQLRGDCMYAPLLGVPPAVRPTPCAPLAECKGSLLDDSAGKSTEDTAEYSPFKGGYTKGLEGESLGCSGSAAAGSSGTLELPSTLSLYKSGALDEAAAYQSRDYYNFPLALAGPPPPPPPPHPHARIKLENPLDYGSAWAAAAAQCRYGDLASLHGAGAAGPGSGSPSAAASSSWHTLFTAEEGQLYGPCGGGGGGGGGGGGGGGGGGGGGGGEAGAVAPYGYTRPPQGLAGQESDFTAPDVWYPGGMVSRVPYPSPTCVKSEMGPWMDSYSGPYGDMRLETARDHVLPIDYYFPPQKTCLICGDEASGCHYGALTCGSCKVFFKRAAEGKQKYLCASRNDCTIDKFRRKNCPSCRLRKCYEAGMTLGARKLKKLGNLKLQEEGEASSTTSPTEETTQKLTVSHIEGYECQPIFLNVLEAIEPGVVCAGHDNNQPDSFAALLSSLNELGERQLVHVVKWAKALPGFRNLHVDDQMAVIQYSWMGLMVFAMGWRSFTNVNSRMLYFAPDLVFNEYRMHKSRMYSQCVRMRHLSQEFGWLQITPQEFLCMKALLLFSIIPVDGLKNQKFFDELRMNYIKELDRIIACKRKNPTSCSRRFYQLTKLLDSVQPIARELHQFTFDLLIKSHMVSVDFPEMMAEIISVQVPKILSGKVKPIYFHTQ
Chain of human Peripheral-type Benzodiazepine Receptor (PBR), TSPO (gene 706) (P30536 whole entry, looked up): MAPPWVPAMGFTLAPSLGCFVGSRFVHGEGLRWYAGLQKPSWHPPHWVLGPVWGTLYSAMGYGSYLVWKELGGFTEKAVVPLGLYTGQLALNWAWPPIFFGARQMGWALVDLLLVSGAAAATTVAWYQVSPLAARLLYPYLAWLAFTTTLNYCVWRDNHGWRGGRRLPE

Turning to `CN1C(=O)CCS(=O)(=O)C1c1ccc(Cl)cc1` (configuration not stated), the compound was called inactive in experiment [1] and in [2].

For the compound `Nc1ccccc1C(=O)OCCc1ccccc1`, the compound was classed as inactive in experiment [1] and in experiment [3].

In the case of `CC[N+](=O)[O-]`, the call in [1] was inactive.

In the case of `CC(Cc1ccc(C(C)(C)C)cc1)CN1C[C@@H](C)O[C@@H](C)C1` (some centres not stated), the call in experiment [4] was inactive. Besides, the AC50 in experiment [5] is 65.8 µM (active).

Take `O=c1c2ccccc2c(=O)c2c1cc(Cl)c1[nH]c3c([nH]c12)c(Cl)cc1c(=O)c2ccccc2c(=O)c13`: the result in experiment [6], in experiment [7], in experiment [8], in experiment [9], in experiment [10] and in experiment [11] was inactive. Further, the outcome in experiment [12], in [13], in experiment [14], in experiment [15], in experiment [16] and in experiment [17] was inactive.

For `CCCCCCC1CCOC1=O` (configuration not stated), the call in experiment [4] was inactive.

Regarding `O=S(=O)(c1ccccc1)c1ccccc1`, the outcome in experiment [3], in experiment [2], in experiment [6], in experiment [7], in experiment [8] and in experiment [9] was inactive. In addition, the result in experiment [10], in experiment [11], in experiment [12], in experiment [13], in experiment [14] and in experiment [15] was inactive. In addition, the outcome in experiment [16] and in experiment [17] was inactive. Also, the AC50 in experiment [18] was 10.1 µM (active).

Consider `SCc1ccco1`, for which the outcome in experiment [19] was inactive.

With `CC1CCCC1.[C-]#[O+].[C-]#[O+].[C-]#[O+].[Mn]`, the call in [4], in experiment [1], in [2] and in [20] was inactive.

On to `CC(C)[C@@H](C(=O)O[C@@H](C#N)c1cccc(Oc2ccccc2)c1)c1ccc(Cl)cc1`, for which, in experiment [5], the compound was classed as inactive.

As for `CCOC(=O)NC(=S)Nc1ccccc1NC(=S)NC(=O)OCC`, the call in [4] and in experiment [1] was inactive.

Turning to `C=CC(=O)OCC(CC)CCCC` (configuration not stated), the compound was called inactive in experiment [4], in [6], in experiment [7], in experiment [8], in experiment [9] and in [10]. Moreover, the result in experiment [11], in [12], in [13], in experiment [14], in experiment [15] and in experiment [16] was inactive. Besides, the result in experiment [17] was inactive.

For the compound `O=P(O)(Oc1ccccc1)Oc1ccccc1`, the compound was called inactive in [4] and in experiment [20].

On to `CC(C)CCCCCCCOC(=O)c1ccccc1C(=O)OCCCCCCCC(C)C`, for which the outcome in experiment [6], in experiment [7], in experiment [8], in [9], in experiment [10] and in [11] was inactive. The outcome in experiment [12], in experiment [13], in experiment [14], in [15], in [16] and in [17] was inactive.

`CCCC=NO`: the outcome in experiment [20] was inactive.

Take `C[C@]12CCC(=O)C(O)=C1CC[C@@H]1[C@@H]2CC[C@]2(C)C(=O)CC[C@@H]12`: in experiment [4], the result was inactive.

For `CCc1cccc(C)c1N(C(=O)CCl)[C@@H](C)COC`, the result in experiment [1] was inactive. Further, the AC50 in [18] was 2.89 µM (active).

As to `O=C(NCNC(=O)NC1C(=O)NC(=O)N1CO)NC1C(=O)NC(=O)N1CO` (configuration not stated), the call in [3] and in experiment [2] was inactive.

In the case of `CC(C)(O)C#N`, the result in experiment [1], in experiment [3] and in experiment [2] was inactive.

For `O=CNC(N1CCN(C(NC=O)C(Cl)(Cl)Cl)CC1)C(Cl)(Cl)Cl` (configuration not stated), the call in experiment [4] and in experiment [5] was inactive.

Consider `CN(C)N`, for which the compound was classed as inactive in experiment [19].

Source of the values: PubChem BioAssay (EPA / NIEHS).
